Experiment [1] can be described thus: Nuclear factor erythroid 2-related factor 2/antioxidant responsive element (Nrf2/ARE) small molecule agonists: qHTS cell viability counter screen in human keratinocytes (AID 1919968; active means well fitted curve in the direction sought with a large enough effect in the repeat runs; an effect the other way counts as inactive or inconclusive; further: nearly all actives have a fitted effect of over 55% in size). The procedure, abridged: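 CellTiter-Fluor fluorescence, read 1 h after reagent, gave viability in the same wells as the ARE-luciferase assay. KeratinoSens cells (1,500/well) had 23 h compound exposure at 37 C/5% CO2 following 5 h plating.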

Experiment [2] can be described thus: Nuclear factor erythroid 2-related factor 2/antioxidant responsive element (Nrf2/ARE) small molecule agonists: luciferase reporter gene qHTS assay in human keratinocytes (AID 1919969). Further: nearly all actives have a fitted effect of over 35% in size. Further: potency means the concentration at half of the fitted maximal effect.
Experiment [3] addresses Gonadotropin-releasing hormone receptor (Homo sapiens) (UniProt P30968). Put plainly: Human gonadotropin-releasing hormone receptor (GnRHR) small molecule agonists, calcium flux assay in GnRHR-HEK293 cells (AID 1920063). Further: nearly all actives have a fitted effect of over 35% in size. The procedure, abridged:
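Agonist mode: compounds at 15 concentrations, in triplicate, went onto calcium dye-loaded GnRHR-HEK293 cells. Intracellular calcium was then followed as 480/540 nm fluorescence at 1 s intervals over 3 min.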

For experiment [4], the target named is KiSS-1 receptor (Homo sapiens) (UniProt Q969F8). The experiment in a line: Human kisspeptin (KISS1R) small molecule agonists, calcium flux assay in KISS1R-HEK293 cells (AID 1920064; active means well fitted curve in the direction sought with a large enough effect in the repeat runs; an effect the other way counts as inactive or inconclusive). The procedure, abridged: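 Agonist mode: intracellular calcium rise tracked at 1 s intervals over 3 min (480/540 nm) immediately after compound addition to dye-loaded KISS1R-HEK293 stable cells. Each compound tested at 15 concentrations in triplicate.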

A short description of experiment [5]: G protein-coupled receptor (GPCR) small molecule agonists, calcium flux assay: HEK293 wild type cell line counter screen (AID 1920065). The procedure, abridged:
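Calcium flux counter screen: compound added in agonist mode at 15 concentrations in triplicate to dye-loaded parental HEK293 cells. Fluorescence (480/540) read kinetically for 3 min; ATP served as positive control.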

Experiment [6] can be described thus: p53 small molecule agonists, cell-based qHTS assay with human liver microsomes: qHTS cell viability counter screen (AID 1963579). Further: nearly all actives have a fitted effect of over 45% in size. The procedure, abridged: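 Tox21 library compounds, delivered from DMSO stocks, were tested on p53RE-bla cells together with 0.5 mg/mL human liver microsomes and 0.5 mg/mL NADPH (final) over 16 h at 37 C; CellTiter-Glo luminescence served as the cytotoxicity measure.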

Experiment [7] in a line: p53 small molecule agonists, cell-based qHTS assay with rat liver microsomes: qHTS cell viability counter screen (AID 1963580). Further: nearly all actives have a fitted effect of over 45% in size. The procedure, abridged: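 Rat liver microsome (0.5 mg/mL final) and NADPH (0.5 mg/mL final) co-incubation with compounds for 16 h at 37 C on HCT-116 p53RE-bla cells; cytotoxicity taken from intracellular ATP luminescence.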
Experiment [8] is described as follows: p53 small molecule agonists, cell-based qHTS assay: qHTS cell viability counter screen (AID 1963581). Further: nearly all actives have a fitted effect of over 45% in size. The procedure, abridged: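 Counter screen read by CellTiter-Glo luminescence (ATP content, 30 min at room temperature), run in the same wells as the beta-lactamase reporter read. HCT-116 p53RE-bla cells saw compounds for 16 h at 37 C.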
In experiment [9] the target is 5-hydroxytryptamine receptor 2A (Homo sapiens) (UniProt P28223). Put plainly: 5-hydroxytryptamine receptor 2A (HTR2A) small molecule antagonists, cell-based qHTS assay (AID 1963586). Further: nearly all actives have a fitted effect of over 45% in size. The procedure, abridged:
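CHO cells stably expressing human HTR2A were plated for 18 h at 37 C, then loaded with calcium dye for 1 h. Compounds were preincubated 5 min at room temperature before DOI (4 nM solution) was added. Kinetic fluorescence was read for 3 min.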

Experiment [10] shares this target. The experiment in a line: 5-hydroxytryptamine receptor 2A (HTR2A) small molecule agonists, cell-based qHTS assay (AID 1963587). Further: nearly all actives have a fitted effect of over 30% in size. The procedure, abridged: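 Kinetic calcium-flux fluorescence (2 min, 1 sec intervals) after compound addition in agonist mode. HTR2A-CHO cells were cultured 18 h, then dye-loaded 1 h at 37 C.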
The target in experiment [11] is Muscarinic acetylcholine receptor M1 (Homo sapiens) (UniProt P11229). Put plainly: Cholinergic receptor muscarinic 1 (CHRM1) small molecule agonists, cell-based qHTS assay (AID 1963589). Further: nearly all actives have a fitted effect of over 35% in size. The procedure, abridged: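 Agonist-mode calcium-flux screen: compounds at 15 concentrations, three independent runs, were pin-transferred onto dye-loaded human CHRM1-CHO cells. Fluorescence was then recorded kinetically every second over minutes.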

Experiment [12] can be described thus: cAMP Responsive Elements (CRE) small molecule agonists, cell-based qHTS assay (AID 1963590). The procedure, abridged:
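Agonist mode: compound added to CRE-bla HEK 293T cells (2,000/well, 18 h after plating) for 3 h at 37 C/5% CO2. Reporter activity detected via FRET beta-lactamase substrate, 2 h room-temperature loading.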

Experiment [13] can be described thus: cAMP Responsive Elements (CRE) small molecule antagonists, cell-based qHTS assay (AID 1963591; active means well fitted inhibition curve with a large enough effect in the signal ratio in the repeat runs, not every such curve was filed as active; the % refers to the signal ratio). The procedure, abridged: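 Antagonist mode: compounds are added alongside the adenylyl cyclase activator NKH477 (0.25 uM final) to CRE-bla HEK293T cells for 3 h. LiveBLAzer FRET substrate, 2 h at room temperature, reports bla expression.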
In experiment [14] the target is Beta-2 adrenergic receptor (Homo sapiens) (UniProt P07550). Put plainly: Adrenergic beta2 receptor (ADRB2) small molecule antagonists, cell-based qHTS assay (AID 1963592). Further: series mostly up to about 92 µM; nearly all actives have a fitted effect of over 50% in size. The procedure, abridged:
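Assay format: CHO-ADRB2 cells, 18-20hr seeding at 37C/5% CO2, then compound plus 1nM isoproterenol agonist mix for 0.5hr RT. Homogeneous time-resolved fluorescence cAMP detection after 1hr, expressed as 665/615 nm ratio.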

Experiment [15] concerns the target D(2) dopamine receptor (Homo sapiens) (UniProt P14416). The experiment in a line: Dopamine D2 receptor (DRD2) small molecule agonists, cell-based qHTS assay (AID 1963594). Further: nearly all actives have a fitted effect of over 35% in size. The procedure, abridged: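 cAMP accumulation in DRD2-HEK293 cells measured by HTRF after 1 h detection; compounds added 10 min before NKH477 (200nM […]) forskolin-analogue stimulation, 30 min at room temperature, with Ro20-1724 present at 0.1 mM final.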

Experiment [16] shares this target. The experiment in a line: Dopamine D2 receptor (DRD2) small molecule antagonists, cell-based qHTS assay (AID 1963595; active means well fitted inhibition curve with a large enough effect in the signal ratio in the repeat runs, with a control signal flat; the % refers to the signal ratio; further: potency means the concentration at half of the fitted maximal effect). The procedure, abridged: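 HEK293 cells stably expressing DRD2 were preincubated with 0.1 mM Ro20-1724, then with compound for 10 min at room temperature. Cells were stimulated with 200 nM NKH477 plus 12 nM quinpirole for 30 min, and cAMP was read by HTRF.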

Experiment [17] has as its target Muscarinic acetylcholine receptor M1 (Homo sapiens) (UniProt P11229). Put plainly: Cholinergic receptor muscarinic 1 (CHRM1) small molecule antagonists, cell-based qHTS assay (AID 1963588). Further: nearly all actives have a fitted effect of over 40% in size. The procedure, abridged: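 Compounds were tested at 15 concentrations in three independent runs. Dye-loaded CHRM1-CHO cells were exposed 5 min at room temperature before stimulation by acetylcholine added at 50nM. Intracellular calcium was read kinetically on FDSS for 3 min.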

Experiment [18] concerns the target Beta-2 adrenergic receptor (Homo sapiens) (UniProt P07550). Put plainly: Adrenergic beta2 receptor (ADRB2) small molecule agonists, cell-based qHTS assay (AID 1963593). Further: potency means the concentration at half of the fitted maximal effect. The procedure, abridged: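 CHO cells stably over-expressing ADRB2 were plated overnight at 37C, then dosed with compounds plus a stimulation mix containing 100uM IBMX and 25uM Ro-20-1724 for 0.5hr at room temperature. cAMP was measured by HTRF competition, 1hr.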

Each structure is given as a SMILES string. Values without a mark were called inactive. Inconclusive results are not listed. Calls of active or inactive are those of the source. Unless noted, the call rests on the fitted dose curve.

Sequence of D(2) dopamine receptor (Homo sapiens) (P14416 whole entry, looked up): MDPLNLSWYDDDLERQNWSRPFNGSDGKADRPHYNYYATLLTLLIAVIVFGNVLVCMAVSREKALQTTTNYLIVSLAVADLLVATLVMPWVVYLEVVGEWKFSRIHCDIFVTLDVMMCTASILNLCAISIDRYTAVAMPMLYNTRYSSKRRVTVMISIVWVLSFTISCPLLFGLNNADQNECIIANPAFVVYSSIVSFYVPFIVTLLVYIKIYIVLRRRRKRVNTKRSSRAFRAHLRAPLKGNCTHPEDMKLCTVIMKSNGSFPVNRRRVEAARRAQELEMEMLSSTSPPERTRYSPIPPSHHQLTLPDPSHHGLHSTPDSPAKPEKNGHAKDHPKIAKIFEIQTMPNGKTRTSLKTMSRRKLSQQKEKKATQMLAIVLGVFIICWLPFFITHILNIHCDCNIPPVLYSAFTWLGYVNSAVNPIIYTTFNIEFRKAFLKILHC
Sequence of Beta-2 adrenergic receptor (Homo sapiens) (P07550 whole entry, looked up): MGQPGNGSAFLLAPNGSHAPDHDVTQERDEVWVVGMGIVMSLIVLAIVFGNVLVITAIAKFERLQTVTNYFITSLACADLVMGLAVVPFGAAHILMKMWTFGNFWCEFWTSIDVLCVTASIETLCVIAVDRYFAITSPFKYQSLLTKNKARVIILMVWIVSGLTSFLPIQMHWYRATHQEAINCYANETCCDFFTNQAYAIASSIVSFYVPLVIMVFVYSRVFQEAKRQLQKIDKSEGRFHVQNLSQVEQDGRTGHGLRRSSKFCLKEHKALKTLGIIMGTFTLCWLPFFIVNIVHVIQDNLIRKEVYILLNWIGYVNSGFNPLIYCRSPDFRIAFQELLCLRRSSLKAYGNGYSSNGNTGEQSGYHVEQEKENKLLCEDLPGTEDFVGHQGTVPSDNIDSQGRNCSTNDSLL
Sequence of 5-hydroxytryptamine receptor 2A (Homo sapiens) (P28223 whole entry, looked up): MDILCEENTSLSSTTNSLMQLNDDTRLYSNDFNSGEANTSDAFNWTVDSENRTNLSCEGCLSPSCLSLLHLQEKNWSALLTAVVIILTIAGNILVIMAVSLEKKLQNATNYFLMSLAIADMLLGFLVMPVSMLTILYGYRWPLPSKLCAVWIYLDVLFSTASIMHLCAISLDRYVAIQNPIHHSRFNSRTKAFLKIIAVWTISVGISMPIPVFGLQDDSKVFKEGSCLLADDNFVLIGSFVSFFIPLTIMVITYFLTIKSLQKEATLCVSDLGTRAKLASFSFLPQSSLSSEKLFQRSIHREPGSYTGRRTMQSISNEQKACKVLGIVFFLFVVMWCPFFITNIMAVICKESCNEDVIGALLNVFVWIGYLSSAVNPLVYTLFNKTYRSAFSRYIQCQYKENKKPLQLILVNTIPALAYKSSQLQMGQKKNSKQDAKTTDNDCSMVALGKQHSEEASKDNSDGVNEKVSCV
Sequence of Gonadotropin-releasing hormone receptor (Homo sapiens) (P30968 whole entry, looked up): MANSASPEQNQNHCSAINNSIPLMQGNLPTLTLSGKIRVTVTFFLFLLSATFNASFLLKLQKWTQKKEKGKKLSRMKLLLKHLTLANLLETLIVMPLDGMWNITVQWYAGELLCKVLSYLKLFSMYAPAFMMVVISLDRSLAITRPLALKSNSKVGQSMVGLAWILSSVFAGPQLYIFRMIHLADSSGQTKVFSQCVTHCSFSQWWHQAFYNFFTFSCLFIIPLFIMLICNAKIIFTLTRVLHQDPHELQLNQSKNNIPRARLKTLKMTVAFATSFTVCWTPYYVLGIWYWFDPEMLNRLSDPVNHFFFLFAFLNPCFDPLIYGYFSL
Sequence of Muscarinic acetylcholine receptor M1 (Homo sapiens) (P11229 whole entry, looked up): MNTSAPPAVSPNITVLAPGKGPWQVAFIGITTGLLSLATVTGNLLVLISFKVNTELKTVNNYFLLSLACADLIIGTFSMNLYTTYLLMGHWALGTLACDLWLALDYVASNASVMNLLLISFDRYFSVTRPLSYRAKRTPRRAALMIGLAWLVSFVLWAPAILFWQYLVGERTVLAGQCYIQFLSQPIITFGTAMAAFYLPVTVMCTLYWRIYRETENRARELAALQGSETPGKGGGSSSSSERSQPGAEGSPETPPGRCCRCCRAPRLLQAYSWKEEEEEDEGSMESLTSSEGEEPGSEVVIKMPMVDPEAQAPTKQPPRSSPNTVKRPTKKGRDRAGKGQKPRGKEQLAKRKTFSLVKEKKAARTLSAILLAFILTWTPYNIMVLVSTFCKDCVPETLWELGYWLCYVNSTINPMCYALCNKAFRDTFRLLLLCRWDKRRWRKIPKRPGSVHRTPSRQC
Sequence of KiSS-1 receptor (Homo sapiens) (Q969F8 whole entry, looked up): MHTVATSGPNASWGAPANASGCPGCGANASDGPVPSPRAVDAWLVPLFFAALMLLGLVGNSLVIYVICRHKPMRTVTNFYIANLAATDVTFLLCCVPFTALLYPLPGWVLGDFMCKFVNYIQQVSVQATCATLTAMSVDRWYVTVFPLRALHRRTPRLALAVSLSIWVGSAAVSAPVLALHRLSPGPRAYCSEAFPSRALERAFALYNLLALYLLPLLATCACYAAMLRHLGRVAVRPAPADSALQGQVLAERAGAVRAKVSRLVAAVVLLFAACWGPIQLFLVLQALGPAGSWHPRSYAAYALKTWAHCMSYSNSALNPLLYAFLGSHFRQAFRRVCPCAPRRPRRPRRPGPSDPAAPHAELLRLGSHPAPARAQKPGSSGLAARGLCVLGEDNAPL

For the compound `CC1=CC(=O)CCC1`, the Potency result in [1], in experiment [2], in experiment [3], in [4], in [5] and in [6] was “inactive” throughout. Further, the Potency result in experiment [7], in [8], in experiment [9], in experiment [10], in experiment [11] and in [12] was “inactive” in each case. Besides, the Potency entry in experiment [13], in experiment [14], in [15] and in experiment [16] was “inactive” in each case.

Turning to `CCOC(=O)[C@@](C)(N)Cc1ccc(O)c(O)c1`, the Potency entry in [1], in experiment [2], in [3], in [4], in [5] and in [6] was “inactive” in each case. Besides, the Potency result in experiment [7], in [8], in experiment [9], in experiment [10], in experiment [17] and in experiment [13] was “inactive” in each case. In addition, the Potency result in experiment [14], in [15] and in [16] was “inactive” each time.

As for `Cc1ncc(COP(=O)(O)O)c(C=O)c1O`, the Potency entry in experiment [1], in experiment [2], in [3], in [4], in experiment [5] and in experiment [6] was “inactive” throughout. In addition, the Potency entry in [7], in experiment [8], in experiment [9], in experiment [10], in experiment [17] and in experiment [13] was “inactive” in each case. The Potency result in experiment [14] and in experiment [15] was “inactive” each time.

As to `Cc1ccc(C(=O)O)cc1[N+](=O)[O-]`, the Potency entry in [1], in experiment [2], in [3], in experiment [4], in experiment [5] and in [6] was “inactive” in each case. Also, the Potency entry in [7], in experiment [8], in experiment [9], in experiment [10], in experiment [17] and in experiment [12] was “inactive” throughout. The Potency result in experiment [15] and in [16] was “inactive” in each case.

For `c1cc[c]([Bi]([c]2ccccc2)[c]2ccccc2)cc1`, the Potency result in experiment [1], in [3], in [4], in experiment [5], in [6] and in experiment [7] was “inactive” in each case. Further, the Potency result in experiment [8], in experiment [9], in [10], in [17], in experiment [11] and in [15] was “inactive” each time. For the same compound, the Potency in experiment [2] was 4.86 µM (active); in experiment [18] it was 1.72 µM (active); in experiment [16] it was 9.69 µM (active).

Take `O=C1c2ccccc2C(=O)c2cc(S(=O)(=O)O)ccc21`: the Potency result in experiment [1], in [2], in [3], in experiment [4], in [5] and in experiment [6] was “inactive” in each case. For the same compound, the Potency result in experiment [7], in experiment [8], in [9], in experiment [10], in experiment [11] and in experiment [12] was “inactive” each time. Moreover, the Potency result in experiment [13], in [14], in [18] and in experiment [15] was “inactive” in each case.

For `CC(=O)Nc1ccc(OC(=O)c2ccccc2OC(C)=O)cc1`, the Potency result in [1], in experiment [2], in experiment [3], in experiment [4], in experiment [5] and in experiment [6] was “inactive” in each case. For the same compound, the Potency result in [7], in experiment [8], in experiment [9], in [10], in experiment [17] and in [12] was “inactive” in each case. The Potency entry in [13], in experiment [14], in [18], in experiment [15] and in [16] was “inactive” each time.
